Of roughly 8,800 targets only a part is listed; those with a hit were picked by preference. About 0.5% of all pairs of compound and target were hits.
How the values were obtained:
Test in all cases: log2 fold change, soluble protein after heating vs DMSO (PISA); higher = thermal stabilisation; K562 lysate, 10 uM; active = over 0.2 and 3.5 SD of the protein, either way, in both replicates (recomputed)
erlotinib = compound: C#Cc1cccc(Nc2ncnc3cc(OCCOC)c(OCCOC)cc23)c1 [erlotinib]
How it was run: (§1)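 Following dounce homogenisation of K562 pellets in PBS pH 7.4 with 1 mM MgCl2, crude extract at 1 mg/mL protein was incubated for 30 min with 10 μM compound. Aliquots were then heated for 3 min over 48°C-58°C and pooled, NP-40 was added to 0.5% at 4°C, and soluble protein was recovered as the supernatant at 21,000xg for 90 min. Channel-sum-equalised TMTpro 16plex LC-MS/MS quantified this protein. Each value, from duplicates, is a log-two fold change in thermal stability relative to solvent controls.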

[1] = compound: C/C(=N\NC(=O)C1=CC(=CC=C1)S(=O)(=O)N2CCOCC2)/C3=C(C=CC(=C3)Cl)O
How it was run: as §1

[2] = compound: C1=CC(=CC=C1C2=NC3=C(N2)C=C(C=C3)C(=O)N)OC4=CC=C(C=C4)Cl
How it was run: as §1

[3] = compound: C1=CC2=C(C=CC(=C2)/C=C\3/C(=O)NC(=NCC4=CC=CS4)S3)N=C1
How it was run: as §1

[4] = compound: C1=CC2=NC=CN=C2C=C1/C=C/3\C(=O)NC(=O)S3
How it was run: as §1

[5] = compound: C1=CC=C(C=C1)C2=NC(=C(N2)C3=CC=NC=C3)C4=CC(=C(C=C4)Cl)O
How it was run: as §1

[6] = compound: C1=CC=C2C(=C1)C3=NNC4=CC=CC(=C43)C2=O
How it was run: as §1

[7] = compound: C1CCN(C1)C(=O)NC2=CC=CC(=C2)NC3=NC=C(C(=N3)NCCC4=CN=CN4)Br
How it was run: as §1

[8] = compound: C1CN(CCC1(CC2=CC=C(C=C2)Cl)N)C3=NC=NC4=C3C=CN4
How it was run: as §1

IRAK-1-4 Inhibitor I = compound: C1COCCN1CCN2C3=CC=CC=C3N=C2NC(=O)C4=CC(=CC=C4)[N+](=O)[O-] [IRAK-1-4 Inhibitor I]
How it was run: as §1

ibrutinib = compound: C=CC(=O)N1CCC[C@@H](n2nc(-c3ccc(Oc4ccccc4)cc3)c3c(N)ncnc32)C1 [ibrutinib]
How it was run: as §1

[9] = compound: CC(=O)c1cnc2ccc(-c3cc(Cl)c(O)c(Cl)c3)nc2c1N[C@H]1CC[C@H](CN(C)C)CC1
How it was run: as §1

ralimetinib = compound: CC(C)(C)Cn1c(N)nc2ccc(-c3[nH]c(C(C)(C)C)nc3-c3ccc(F)cc3)nc21 [ralimetinib]
How it was run: as §1

[10] = compound: CC(C)(O)CC(=O)NCCn1ccc2ncnc(Nc3ccc(Oc4cccc(C(F)(F)F)c4)c(Cl)c3)c21
How it was run: as §1

[11] = compound: CC(C)C1=C2N=C(C=C(N2N=C1)NCC3=CC=CC=C3)NCCCCCCN
How it was run: as §1

[12] = compound: CC1=C(C(CC(=O)N1)C2=CC=C(C=C2)C(F)(F)F)C(=O)NC3=C(C=C4C(=C3)C=NN4)F
How it was run: as §1

[13] = compound: CC1=C(C2=C(C=C1)C(=O)C3=CC=CC=C3N2CCCN)C
How it was run: as §1

[14] = compound: CC1=C(C=C(C=C1)NC(=O)C2=CC(=CC=C2)C(C)(C)C#N)NC3=CC4=C(C=C3)N=CN(C4=O)C
How it was run: as §1

[15] = compound: CC1=C(C=C(C=C1)NC(=O)C2=CC(=CC=C2)N(C)C)NC(=O)C3=CC=C(C=C3)O
How it was run: as §1

[16] = compound: CC1=CC=C(C=C1)SC2=C3C=C(SC3=CN=C2)C(=O)N
How it was run: as §1

Measured: log2 fold change

CDC123 (UniProt O75794)
Sequence of UniProt O75794 (O75794 whole entry, looked up): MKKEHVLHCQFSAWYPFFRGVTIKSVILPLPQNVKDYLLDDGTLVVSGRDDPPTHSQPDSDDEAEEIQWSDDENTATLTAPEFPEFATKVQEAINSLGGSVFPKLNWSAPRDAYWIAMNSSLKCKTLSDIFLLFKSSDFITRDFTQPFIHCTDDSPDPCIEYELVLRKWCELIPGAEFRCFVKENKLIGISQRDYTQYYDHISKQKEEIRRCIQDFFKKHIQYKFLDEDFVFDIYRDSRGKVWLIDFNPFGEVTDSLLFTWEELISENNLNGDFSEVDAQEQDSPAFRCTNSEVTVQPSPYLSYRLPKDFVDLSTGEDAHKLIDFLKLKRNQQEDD
inactive: erlotinib 0.013 | [1] -0.02 | [2] -0.011 | [3] -0.006 | [4] -0.06 | [5] -0.006 | [6] 0.013 | [7] 0 | [8] -0.004 | IRAK-1-4 Inhibitor I -0.025 | ibrutinib 0.025 | [9] 0.022 | ralimetinib 0.06 | [10] 0.008 | [11] 0.027 | [12] 0.045 | [13] 0.016 | [14] -0.071 | [15] 0.031 | [16] 0.003

CCDC22 (UniProt O60826)
Sequence of UniProt O60826 (O60826 whole entry, looked up): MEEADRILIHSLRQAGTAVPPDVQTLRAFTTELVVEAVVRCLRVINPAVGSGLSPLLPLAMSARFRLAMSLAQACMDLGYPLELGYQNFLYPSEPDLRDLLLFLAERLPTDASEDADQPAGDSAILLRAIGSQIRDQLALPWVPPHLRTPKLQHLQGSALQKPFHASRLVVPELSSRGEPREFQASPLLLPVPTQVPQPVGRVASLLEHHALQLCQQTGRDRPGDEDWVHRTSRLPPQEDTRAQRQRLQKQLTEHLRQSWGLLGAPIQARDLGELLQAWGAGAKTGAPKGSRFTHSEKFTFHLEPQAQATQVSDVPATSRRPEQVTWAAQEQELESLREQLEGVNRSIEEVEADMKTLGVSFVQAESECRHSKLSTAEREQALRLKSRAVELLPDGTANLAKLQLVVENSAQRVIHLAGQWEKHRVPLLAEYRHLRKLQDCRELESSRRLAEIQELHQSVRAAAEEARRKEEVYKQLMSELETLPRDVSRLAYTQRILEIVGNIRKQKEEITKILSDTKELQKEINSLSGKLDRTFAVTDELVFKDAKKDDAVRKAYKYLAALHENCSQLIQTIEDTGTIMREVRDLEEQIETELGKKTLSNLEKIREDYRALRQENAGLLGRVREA
inactive: erlotinib -0.039 | [1] -0.007 | [2] 0.002 | [3] 0.02 | [4] -0.03 | [5] -0.017 | [6] -0.06 | [7] 0.007 | [8] 0.03 | IRAK-1-4 Inhibitor I 0.011 | ibrutinib 0.006 | [9] 0.033 | ralimetinib -0.005 | [10] -0.045 | [11] -0.009 | [12] 0.005 | [13] 0.001 | [14] -0.01 | [15] 0.025 | [16] -0.027

ATAD3B (UniProt Q5T9A4)
inactive: erlotinib -0.016 | [1] 0.031 | [2] -0.111 | [3] 0.029 | [4] 0.019 | [5] -0.017 | [6] 0.096 | [7] 0.018 | [8] -0.009 | IRAK-1-4 Inhibitor I 0.032 | ibrutinib -0.054 | [9] 0.018 | ralimetinib -0.027 | [10] -0.069 | [11] -0.012 | [12] -0.026 | [13] -0.028 | [14] -0.03 | [15] 0.045 | [16] 0.015

CCAR2 (UniProt Q8N163)
inactive: erlotinib -0.004 | [1] -0.006 | [2] -0.003 | [3] -0.01 | [4] 0.01 | [5] 0.005 | [6] 0.001 | [7] 0 | [8] 0.001 | IRAK-1-4 Inhibitor I -0.009 | ibrutinib 0.025 | [9] -0.019 | ralimetinib 0.012 | [10] -0.006 | [11] -0.018 | [12] 0 | [13] 0.01 | [14] 0.003 | [15] 0.015 | [16] -0.005

BTAF1 (UniProt O14981)
Sequence of UniProt O14981 (O14981 whole entry, looked up): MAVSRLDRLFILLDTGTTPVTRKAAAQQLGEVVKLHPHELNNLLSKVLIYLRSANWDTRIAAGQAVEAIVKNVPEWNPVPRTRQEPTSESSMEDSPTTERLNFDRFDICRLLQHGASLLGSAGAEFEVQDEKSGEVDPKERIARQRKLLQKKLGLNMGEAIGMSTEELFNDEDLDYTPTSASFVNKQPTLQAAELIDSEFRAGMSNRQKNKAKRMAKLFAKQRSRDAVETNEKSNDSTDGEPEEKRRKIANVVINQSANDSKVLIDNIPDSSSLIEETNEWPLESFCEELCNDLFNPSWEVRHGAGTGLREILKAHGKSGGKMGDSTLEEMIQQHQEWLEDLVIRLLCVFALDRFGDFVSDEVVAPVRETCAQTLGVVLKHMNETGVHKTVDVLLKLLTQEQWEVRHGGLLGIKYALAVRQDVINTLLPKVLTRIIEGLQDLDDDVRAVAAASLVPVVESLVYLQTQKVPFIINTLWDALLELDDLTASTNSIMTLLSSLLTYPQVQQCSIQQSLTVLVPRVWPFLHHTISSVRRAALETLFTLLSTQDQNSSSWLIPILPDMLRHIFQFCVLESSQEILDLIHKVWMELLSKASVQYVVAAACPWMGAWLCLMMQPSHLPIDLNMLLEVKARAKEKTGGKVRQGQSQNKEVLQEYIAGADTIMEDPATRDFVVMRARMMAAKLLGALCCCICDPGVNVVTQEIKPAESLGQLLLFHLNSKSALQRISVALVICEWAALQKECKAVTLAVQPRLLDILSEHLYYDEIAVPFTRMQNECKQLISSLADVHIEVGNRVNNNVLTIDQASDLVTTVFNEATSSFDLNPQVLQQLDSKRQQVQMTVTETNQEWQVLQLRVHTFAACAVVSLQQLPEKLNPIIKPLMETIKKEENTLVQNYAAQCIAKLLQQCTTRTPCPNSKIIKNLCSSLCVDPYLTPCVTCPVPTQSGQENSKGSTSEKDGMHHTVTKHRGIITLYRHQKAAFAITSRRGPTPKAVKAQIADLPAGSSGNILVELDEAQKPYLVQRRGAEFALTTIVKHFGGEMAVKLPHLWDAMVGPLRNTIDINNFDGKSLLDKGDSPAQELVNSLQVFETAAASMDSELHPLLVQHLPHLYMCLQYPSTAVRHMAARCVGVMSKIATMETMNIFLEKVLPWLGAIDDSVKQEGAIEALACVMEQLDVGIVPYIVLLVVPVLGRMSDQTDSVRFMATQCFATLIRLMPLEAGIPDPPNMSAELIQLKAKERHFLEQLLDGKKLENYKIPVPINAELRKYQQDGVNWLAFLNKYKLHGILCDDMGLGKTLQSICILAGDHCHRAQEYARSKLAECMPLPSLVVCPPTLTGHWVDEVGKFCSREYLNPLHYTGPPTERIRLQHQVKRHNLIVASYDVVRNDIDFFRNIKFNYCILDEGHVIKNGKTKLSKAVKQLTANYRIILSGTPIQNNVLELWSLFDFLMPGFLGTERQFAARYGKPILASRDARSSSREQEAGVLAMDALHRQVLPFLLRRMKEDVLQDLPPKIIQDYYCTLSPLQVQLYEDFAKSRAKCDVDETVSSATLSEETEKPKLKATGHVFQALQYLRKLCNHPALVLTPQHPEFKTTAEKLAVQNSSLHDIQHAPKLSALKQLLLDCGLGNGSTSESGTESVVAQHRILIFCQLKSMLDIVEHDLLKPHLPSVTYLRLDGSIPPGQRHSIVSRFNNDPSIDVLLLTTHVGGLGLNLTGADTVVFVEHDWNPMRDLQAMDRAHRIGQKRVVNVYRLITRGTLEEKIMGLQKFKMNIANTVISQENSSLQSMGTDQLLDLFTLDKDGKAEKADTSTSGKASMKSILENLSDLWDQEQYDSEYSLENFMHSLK
inactive: erlotinib 0.044 | [1] -0.035 | [2] -0.01 | [3] -0.002 | [4] -0.003 | [5] 0.002 | [6] 0.002 | [7] -0.017 | [8] 0.022 | IRAK-1-4 Inhibitor I -0.034 | ibrutinib -0.016 | [9] -0.003 | ralimetinib 0.01 | [10] -0.008 | [11] 0.003 | [12] 0.018 | [13] 0.023 | [14] 0 | [15] 0.025 | [16] -0.012

CCNB2 (UniProt O95067)
inactive: erlotinib 0.037 | [1] 0.038 | [2] 0.075 | [3] -0.061 | [4] -0.008 | [5] 0.008 | [6] -0.125 | [7] -0.02 | [8] 0.027 | IRAK-1-4 Inhibitor I 0.033 | ibrutinib -0.062 | ralimetinib 0.028 | [10] -0.028 | [11] 0.023 | [12] -0.011 | [13] 0.017 | [14] 0.022 | [15] 0.037 | [16] -0.079
active: [9] 0.358

CCDC32 isoform 2 (UniProt Q9BV29)
inactive: erlotinib -0.021 | [1] 0.031 | [2] -0.027 | [3] 0 | [4] -0.014 | [5] -0.003 | [6] 0.007 | [7] 0.048 | [8] 0.049 | IRAK-1-4 Inhibitor I 0.057 | [9] 0.026 | ralimetinib -0.005 | [10] 0 | [11] 0.047 | [12] -0.017 | [13] -0.03 | [14] 0.051 | [15] 0.028 | [16] 0.03
active: ibrutinib 0.276

ATP5PF isoform 2 (UniProt P18859)
Sequence of UniProt P18859 (P18859 whole entry, looked up): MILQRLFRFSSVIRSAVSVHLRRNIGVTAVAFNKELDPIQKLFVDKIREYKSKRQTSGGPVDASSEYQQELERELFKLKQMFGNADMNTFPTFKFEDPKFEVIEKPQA
inactive: erlotinib 0.063 | [1] 0.107 | [2] -0.021 | [3] 0.011 | [4] 0.017 | [5] 0.05 | [6] -0.01 | [7] -0.003 | [8] 0.09 | IRAK-1-4 Inhibitor I -0.026 | ibrutinib 0.069 | [9] -0.055 | ralimetinib -0.003 | [10] 0.063 | [11] -0.053 | [12] -0.032 | [13] -0.055 | [14] 0.026 | [15] 0.05 | [16] 0.083

CHAC2 (UniProt Q8WUX2)
inactive: erlotinib 0.019 | [1] 0.097 | [2] 0.049 | [3] 0.022 | [4] -0.023 | [5] 0.055 | [6] -0.012 | [7] 0.032 | [8] 0.044 | IRAK-1-4 Inhibitor I -0.038 | ibrutinib -0.064 | [9] -0.014 | ralimetinib -0.01 | [10] 0.043 | [11] -0.118 | [12] -0.026 | [13] -0.048 | [14] -0.016 | [15] 0.017 | [16] -0.031

CARD9 (UniProt Q9H257)
Sequence of UniProt Q9H257 (Q9H257 whole entry, looked up): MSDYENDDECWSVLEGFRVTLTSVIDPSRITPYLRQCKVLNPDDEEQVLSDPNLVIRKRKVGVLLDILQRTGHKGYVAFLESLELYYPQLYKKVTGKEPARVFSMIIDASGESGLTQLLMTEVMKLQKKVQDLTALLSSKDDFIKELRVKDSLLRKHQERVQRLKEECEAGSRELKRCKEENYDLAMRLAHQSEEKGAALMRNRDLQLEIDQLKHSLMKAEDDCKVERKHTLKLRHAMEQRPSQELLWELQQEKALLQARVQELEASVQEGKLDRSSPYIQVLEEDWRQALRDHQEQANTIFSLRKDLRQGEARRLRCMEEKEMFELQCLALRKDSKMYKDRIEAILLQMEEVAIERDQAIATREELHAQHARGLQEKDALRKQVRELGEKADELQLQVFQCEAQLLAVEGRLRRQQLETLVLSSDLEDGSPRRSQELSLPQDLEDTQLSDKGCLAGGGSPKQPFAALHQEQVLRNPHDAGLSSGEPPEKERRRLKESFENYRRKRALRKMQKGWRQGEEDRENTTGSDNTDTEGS
inactive: erlotinib 0.035 | [1] -0.024 | [2] -0.029 | [3] -0.02 | [4] -0.024 | [5] -0.009 | [6] 0.033 | [7] 0.015 | [8] -0.003 | IRAK-1-4 Inhibitor I 0.017 | ibrutinib -0.034 | [9] 0.037 | ralimetinib 0.014 | [10] -0.029 | [11] 0.019 | [12] -0.022 | [13] -0.027 | [14] -0.005 | [15] -0.008 | [16] -0.038

BCL2L12 (UniProt Q9HB09)
inactive: erlotinib 0.055 | [1] -0.067 | [2] -0.01 | [3] -0.056 | [4] 0.119 | [5] -0.111 | [6] 0.144 | [7] 0.162 | [8] 0.015 | IRAK-1-4 Inhibitor I 0.002 | ibrutinib -0.26 | [9] -0.084 | ralimetinib 0.073 | [10] -0.024 | [11] 0.057 | [12] 0 | [13] -0.021 | [14] 0.028 | [15] -0.024 | [16] 0.099

CHCHD2 (UniProt Q9Y6H1)
inactive: erlotinib -0.068 | [1] -0.03 | [2] -0.086 | [3] 0.033 | [4] -0.024 | [5] 0.027 | [6] 0.092 | [7] 0.009 | [8] 0.057 | IRAK-1-4 Inhibitor I -0.005 | ibrutinib -0.122 | [9] -0.005 | ralimetinib -0.068 | [10] 0.035 | [11] 0.02 | [12] 0.112 | [13] 0.023 | [14] -0.172 | [15] -0.046 | [16] 0.069

CDC25C (UniProt P30307)
Sequence of UniProt P30307 (P30307 whole entry, looked up): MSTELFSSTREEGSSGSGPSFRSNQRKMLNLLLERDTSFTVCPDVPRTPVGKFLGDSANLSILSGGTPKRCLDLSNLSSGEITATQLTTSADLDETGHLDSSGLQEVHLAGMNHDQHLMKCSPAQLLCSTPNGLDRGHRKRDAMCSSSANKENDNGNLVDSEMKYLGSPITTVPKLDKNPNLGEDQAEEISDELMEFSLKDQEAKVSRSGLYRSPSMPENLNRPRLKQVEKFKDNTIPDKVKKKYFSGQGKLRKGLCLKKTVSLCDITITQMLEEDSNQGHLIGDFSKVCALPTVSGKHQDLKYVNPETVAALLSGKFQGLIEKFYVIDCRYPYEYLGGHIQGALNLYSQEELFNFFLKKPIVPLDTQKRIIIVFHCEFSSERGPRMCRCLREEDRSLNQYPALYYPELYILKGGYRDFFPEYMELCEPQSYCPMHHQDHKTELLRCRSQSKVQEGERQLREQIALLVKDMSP
inactive: erlotinib 0.007 | [1] -0.157 | [2] -0.061 | [3] 0.042 | [4] -0.031 | [5] 0.026 | [6] -0.148 | [7] -0.035 | [8] -0.058 | IRAK-1-4 Inhibitor I -0.039 | ibrutinib 0.006 | [9] 0.01 | ralimetinib 0.013 | [10] 0.091 | [11] -0.027 | [12] 0.026 | [13] 0.059 | [14] -0.022 | [15] -0.004 | [16] -0.019

CAPN15 (UniProt O75808)
Sequence of UniProt O75808 (O75808 whole entry, looked up): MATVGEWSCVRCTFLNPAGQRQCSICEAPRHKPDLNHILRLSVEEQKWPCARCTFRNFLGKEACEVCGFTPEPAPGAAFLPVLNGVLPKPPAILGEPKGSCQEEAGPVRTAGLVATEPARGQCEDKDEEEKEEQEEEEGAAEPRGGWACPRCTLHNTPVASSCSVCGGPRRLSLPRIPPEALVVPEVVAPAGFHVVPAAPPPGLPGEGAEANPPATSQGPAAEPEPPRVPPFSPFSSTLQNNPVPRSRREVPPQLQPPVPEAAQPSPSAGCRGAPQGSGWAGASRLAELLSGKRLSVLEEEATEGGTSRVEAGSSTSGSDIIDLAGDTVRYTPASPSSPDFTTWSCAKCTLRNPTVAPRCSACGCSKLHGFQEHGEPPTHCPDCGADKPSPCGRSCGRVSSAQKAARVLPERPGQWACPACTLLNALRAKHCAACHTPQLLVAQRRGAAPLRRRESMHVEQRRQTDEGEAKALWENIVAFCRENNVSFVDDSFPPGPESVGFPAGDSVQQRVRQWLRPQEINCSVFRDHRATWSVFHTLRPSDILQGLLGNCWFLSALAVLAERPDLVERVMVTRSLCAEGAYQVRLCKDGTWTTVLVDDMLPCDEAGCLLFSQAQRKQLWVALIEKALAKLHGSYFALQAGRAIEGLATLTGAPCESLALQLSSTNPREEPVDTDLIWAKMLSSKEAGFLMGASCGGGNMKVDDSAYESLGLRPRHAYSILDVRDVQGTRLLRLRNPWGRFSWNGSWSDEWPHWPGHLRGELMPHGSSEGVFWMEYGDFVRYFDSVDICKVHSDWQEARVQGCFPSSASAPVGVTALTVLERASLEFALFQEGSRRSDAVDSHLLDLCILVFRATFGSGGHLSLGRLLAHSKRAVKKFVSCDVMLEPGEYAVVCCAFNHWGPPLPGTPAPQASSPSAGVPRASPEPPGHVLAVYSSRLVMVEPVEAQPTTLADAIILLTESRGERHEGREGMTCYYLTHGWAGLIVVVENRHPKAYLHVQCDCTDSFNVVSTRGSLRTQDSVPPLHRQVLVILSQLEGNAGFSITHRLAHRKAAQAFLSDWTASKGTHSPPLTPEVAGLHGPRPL
inactive: erlotinib 0.01 | [1] 0.187 | [2] -0.011 | [3] -0.028 | [4] -0.104 | [5] -0.05 | [6] 0.026 | [7] 0.019 | [8] 0.031 | IRAK-1-4 Inhibitor I 0.01 | ibrutinib 0.037 | [9] -0.065 | ralimetinib 0.09 | [10] 0.008 | [11] -0.002 | [12] 0.025 | [13] 0.019 | [14] 0.086 | [15] 0.007 | [16] 0.046

ATP13A1 (UniProt Q9HD20)
inactive: erlotinib 0.02 | [1] -0.09 | [2] -0.153 | [3] 0.024 | [4] -0.026 | [5] 0.02 | [6] -0.054 | [7] -0.04 | [8] 0.033 | IRAK-1-4 Inhibitor I 0.015 | ibrutinib -0.021 | [9] 0.048 | ralimetinib 0.029 | [10] -0.104 | [11] 0.036 | [12] 0.005 | [13] -0.089 | [14] -0.108 | [15] 0.062 | [16] 0.007
